Screens deposited in PubChem BioAssay by Sanford-Burnham Center for Chemical Genomics.
KKLEB tox = CF airway cell cytotoxicity counter-screen; AID 602141; activity change (cytotoxicity), % at 5 µM; KKLEB CF airway cells viability, ATPlite luminescence, overnight; stronger effect = lower value; cells stimulated with P. aeruginosa culture filtrate; 360,000 compounds, 0.36% hits;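 active means corrected activity change at or below -50% at 5 µM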
HIF-2a inh = inhibitors of HIF-2a; 786-0 RCC cells HIF-2a reporter, luciferase luminescence, overnight; inhibition, % at 18.8 µM; 360,000 compounds, 0.72% hits;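 active means inhibition of the luminescence signal of 40% or more relative to plate controls, in a single-dose primary screen at 18.75 µM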
C8 TRAIL sens = sensitizes caspase-8 expressing cells to TRAIL. 360,000 compounds, 1% hits. NB7+C8 cells + TRAIL, ATPlite viability luminescence. inhibition (viability loss, TRAIL sensitization), % at 10 µM. AID 624354;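 active means compounds causing at least 50% loss of cell viability in the single-dose screen, relative to plate controls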
hiPSC survival = enhancers of human iPSC single-cell survival | survival enhancement, % at 20 µM | hiPSC single-cell survival, ATPlite luminescence; 100% = ROCK inhibitor wells, 0% = DMSO | 360,000 compounds, 0.044% hits; in the data active means survival enhancement above about 18%;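 further: cells exposed to compounds for 16 hours before the ATP read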
CF NFkB inh = cystic fibrosis NF-kB activation inhibition; KKLEB NF-kB-GFP reporter, PAF-induced, GFP fluorescence overnight; inhibition, % at 5 µM; 360,000 compounds, 0.86% hits; AID 588850;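 active means at least 50% inhibition at 5 µM, scaled per plate between neutral and stimulator controls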;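 further: PAF is a Pseudomonas aeruginosa culture filtrate used as stimulus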
PPC-1+TRAIL kill = PPC-1 cancer cell killing with TRAIL present. cell killing (% activity), % at 4 µM or 5 µM. 220,000 compounds, 0.41% hits. PPC-1 cells + TRAIL, ATPLite viability luminescence;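 active means cell killing above 50% in the first pass at 4 µM, then a duplicate retest at 5 µM averaging 50% or more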
Mdm2 MdmX conf = confirmation of inhibitors of human Mdm2/MdmX interaction, set 2. 740 compounds, 99% hits. SaOS-2 split-luciferase Mdm2/MdmX complementation, luminescence. inhibition, % at 8 µM. shares compounds with HIF-2a inh;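 active means mean inhibition of the luminescence signal across two replicates at or above 26 percent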
Target sequence (O15151 whole entry, looked up): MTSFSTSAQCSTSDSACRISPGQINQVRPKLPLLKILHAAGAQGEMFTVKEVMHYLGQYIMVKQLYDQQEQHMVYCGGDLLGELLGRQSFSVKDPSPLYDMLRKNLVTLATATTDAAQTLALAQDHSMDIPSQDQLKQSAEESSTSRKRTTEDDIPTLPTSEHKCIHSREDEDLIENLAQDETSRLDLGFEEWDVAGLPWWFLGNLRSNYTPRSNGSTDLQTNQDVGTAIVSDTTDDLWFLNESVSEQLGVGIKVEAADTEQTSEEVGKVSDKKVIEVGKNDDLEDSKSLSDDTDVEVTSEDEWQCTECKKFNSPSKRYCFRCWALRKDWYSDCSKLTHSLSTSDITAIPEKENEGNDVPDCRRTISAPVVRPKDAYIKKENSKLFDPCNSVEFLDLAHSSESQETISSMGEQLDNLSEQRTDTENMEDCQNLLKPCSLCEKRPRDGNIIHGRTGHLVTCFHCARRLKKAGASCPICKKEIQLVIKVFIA
Target sequence (Q00987 whole entry, looked up): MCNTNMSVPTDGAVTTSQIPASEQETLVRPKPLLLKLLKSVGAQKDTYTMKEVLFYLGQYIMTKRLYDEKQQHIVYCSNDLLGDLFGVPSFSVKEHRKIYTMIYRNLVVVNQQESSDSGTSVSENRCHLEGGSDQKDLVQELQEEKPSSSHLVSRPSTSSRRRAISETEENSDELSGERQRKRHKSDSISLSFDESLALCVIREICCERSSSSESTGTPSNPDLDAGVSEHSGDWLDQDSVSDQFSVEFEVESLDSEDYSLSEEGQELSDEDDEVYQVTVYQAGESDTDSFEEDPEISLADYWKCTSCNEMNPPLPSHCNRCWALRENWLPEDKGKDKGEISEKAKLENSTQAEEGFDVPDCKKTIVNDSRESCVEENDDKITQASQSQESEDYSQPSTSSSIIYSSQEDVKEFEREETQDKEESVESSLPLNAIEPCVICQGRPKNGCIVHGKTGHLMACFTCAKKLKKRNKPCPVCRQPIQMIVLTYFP
HIF-2a conf = HIF-2a inhibition, single concentration confirmation | 786-0 RCC cells, HIF-2a luciferase reporter luminescence, overnight | shares compounds with HIF-2a inh | 1,800 compounds, 56% hits | inhibition, % at 18.8 µM;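 active means mean inhibition across four replicates of at least 40 percent at the single tested concentration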
HIF-1a counter = HIF-1a inhibition counter-screen for HIF-2a hits. MiaPaCa-2 HIF-1a luciferase reporter, desferoxamine, overnight. 1,800 compounds, 72% hits. inhibition, % at 18.8 µM. shares compounds with HIF-2a inh;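 active means mean inhibition of the reporter signal across four replicates at the single tested dose of 50% or more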
Large screens that a line does not name were inactive (follow-up assays come after a bar, where shown). Only some compounds are listed: those with a hit (about 2.2% of all), similar ones and a draw of the others.

Cc1ccc(Nc2c(-c3ccccn3)nc3cc(C)ccn23)cc1	none | Mdm2 MdmX conf 88.2
N#C/C(=C\c1ccc([N+](=O)[O-])o1)c1nc2ccccc2[nH]1	none (no result: KKLEB tox, HIF-2a inh, C8 TRAIL sens, hiPSC survival, CF NFkB inh) | Mdm2 MdmX conf 103
CCCC(NC(=O)CCc1c(C)c2cc3c4c(oc3c(C)c2oc1=O)CCCC4)C(=O)O (configuration not stated)	HIF-2a inh 52 (no result: PPC-1+TRAIL kill) | HIF-2a conf 67 | HIF-1a counter 50
CCCS(=O)(=O)NC(=O)C1(C)CCN(C(=O)c2cncc(Br)c2)C1 (configuration not stated)	none (no result: PPC-1+TRAIL kill)
S=c1[nH]nc(-c2ccncc2)n1/N=C/C=C/c1ccccc1	none
Cc1ccc(C(=O)Cn2c(C(=O)/C=C/c3ccccc3)nc3ccccc32)cc1	HIF-2a inh 48 | HIF-2a conf inactive | HIF-1a counter 60
Cc1ccccc1C(=O)N1CCN(c2ccc(NC(=O)c3ccc4c(c3)OCCO4)cc2)CC1	HIF-2a inh 60.4 (no result: PPC-1+TRAIL kill) | HIF-2a conf inactive | HIF-1a counter 71.5
COc1ccc(Br)cc1[C@H]1[C@H]2C=CC[C@@H](C)[C@@H]2C(=O)N1Cc1ccccc1	HIF-2a inh 43.7 | HIF-2a conf inactive | HIF-1a counter inactive
O=c1c2ccccc2sc2ccc(C#CC3(O)CCCCC3)cc12	KKLEB tox -85, HIF-2a inh 87, C8 TRAIL sens 93 (no result: PPC-1+TRAIL kill) | HIF-2a conf 94 | HIF-1a counter 104
CCS(=O)(=O)c1ncc(Cl)c(C(=O)Nc2ccc(C)cc2)n1	KKLEB tox -86, HIF-2a inh 92, C8 TRAIL sens 84, CF NFkB inh 92 (no result: PPC-1+TRAIL kill) | Mdm2 MdmX conf 101 | HIF-2a conf 97 | HIF-1a counter 72
COc1ccc2c(c1)-c1c(sn(-c3ccccc3)c1=S)C(C)(C)N2	none
Cc1ccc(Nc2c(-c3ccccn3)nc3ccc(C)cn23)cc1	none | Mdm2 MdmX conf 86.2
COc1ccc(-n2c(=S)[nH]c3cc(C(=O)Nc4cccc(C)c4)ccc3c2=O)cc1	none
O=C(O)c1ccc(C(=O)C(=O)c2ccccc2)cc1	none
O=c1c2ccccc2oc2cc(C#CC3(O)CCCCC3)ccc12	HIF-2a inh 44, C8 TRAIL sens 79 (no result: PPC-1+TRAIL kill) | HIF-2a conf 73 | HIF-1a counter 97
COc1ccc(Br)cc1CNC(=O)CN1C(=O)C(c2ccccc2)Oc2cccnc21 (configuration not stated)	none (no result: PPC-1+TRAIL kill)
O=C(O)c1ccc(NC2=C(n3nnc4ccccc43)C(=O)c3ccccc3C2=O)cc1	none
CCNC(=O)NC(=O)C(C)OC(=O)CCCSc1nc2ccccc2s1 (configuration not stated)	HIF-2a inh 68.4 | HIF-2a conf 86.2 | HIF-1a counter 68.4
CC(SC#N)C(=O)C12CC3CC(CC(C3)C1)C2 (configuration not stated)	HIF-2a inh 46.1 | HIF-2a conf inactive | HIF-1a counter inactive
Cc1cccc(C(=O)Nc2ccc(C(=O)/C=C/c3ccncc3)cc2)c1	HIF-2a inh 87.9 (no result: PPC-1+TRAIL kill) | HIF-2a conf inactive | HIF-1a counter 105.3
COc1ccccc1NC(=O)N1CCC(C(=O)c2ccc(F)cc2)CC1	none
COc1ccc(-c2c(C#N)c(N)nc3sc(C(=O)c4ccccc4)c(N)c23)cc1	none
CCOC(=O)[C@]12CCCC=C1N(Cc1ccccc1)C(=O)[C@H](CC(=O)NCc1cccs1)C2	none (no result: KKLEB tox, hiPSC survival, CF NFkB inh, PPC-1+TRAIL kill)
CCn1nc(C)cc1-c1nnc(Sc2ncc([N+](=O)[O-])s2)n1C	KKLEB tox -82, HIF-2a inh 96, CF NFkB inh 95 (no result: PPC-1+TRAIL kill) | Mdm2 MdmX conf 103
CC(=O)n1cc(N(C(=O)CCl)c2ccc(C)cc2)c2ccccc21	KKLEB tox -103, HIF-2a inh 56, C8 TRAIL sens 95, CF NFkB inh 93 | Mdm2 MdmX conf 103
CC(=O)C[C@H](O)CC(=O)[C@H]1OC(=O)[C@@H](C)CCCCc2ccccc21	none (no result: PPC-1+TRAIL kill)
CC(C)(C)n1nc(-c2ccc(Cl)cc2)c2c(N)ncnc21	HIF-2a inh 62.7 | HIF-2a conf 43.4 | HIF-1a counter 80.0
CCCCC(=O)NC(c1ccc(C(C)C)cc1)c1ccc2cccnc2c1O (configuration not stated)	none (no result: PPC-1+TRAIL kill)
COc1ccccc1CC(=O)Nc1ccc(-c2noc(COc3ccc(Br)cc3)n2)cc1	none
CCOC(=O)c1nnn2c1nc(SCC(C)=O)c1ccccc12	none
CN(C(=O)/C=C/c1ccc([N+](=O)[O-])s1)c1ccccc1	HIF-2a inh 62 | HIF-2a conf 61 | HIF-1a counter 90
CCCCCCc1cc2cc(-c3nnc(-c4ccccc4OC)o3)c(=O)oc2cc1O	none
CCN1CCN(S(=O)(=O)c2ccc(C(=O)Nc3sc4c(c3C(N)=O)CCN(CC)C4)cc2)CC1	none (no result: PPC-1+TRAIL kill)
CC1=CC2=NC(=O)/C(=C/c3cccn3Cc3ccccc3)C(=N)N2O1	none
O=C(CCl)Nc1cc2[nH]c(=O)[nH]c2cc1Br	none | Mdm2 MdmX conf 103.5
C[n+]1c(/C=C/c2ccc(O)cc2)ccc2ccccc21	none (no result: PPC-1+TRAIL kill)
Cc1nn(Cc2ccc(Cl)cc2Cl)c(C)c1NC(=O)CCl	C8 TRAIL sens 90 | Mdm2 MdmX conf 103
COCCCNC(=O)c1ccc2c3c(onc13)-c1ccccc1C2=O	none
CCCCC(=O)NC(c1ccccc1)c1ccc2cccnc2c1O (configuration not stated)	none (no result: PPC-1+TRAIL kill) | Mdm2 MdmX conf 86.6
Cc1nc2ccc(C(=O)N3CCN(c4ccccc4)CC3)cn2c1N(C)C(=O)CCc1ccccc1	none (no result: PPC-1+TRAIL kill)
COc1c(Cl)cc(Cl)cc1/C=C/C(=O)c1ccc(NC(=O)c2cccs2)cc1	KKLEB tox -82.1, HIF-2a inh 87.3, CF NFkB inh 87.5 | Mdm2 MdmX conf 99.5 | HIF-2a conf inactive | HIF-1a counter 107.1
CCn1nc(C)cc1-c1nnc(SCC(=O)Nc2ccccc2)n1CCCOC	none
O=C(NCCc1ccccc1)c1ccc2c(c1)OCCO2	HIF-2a inh 84, C8 TRAIL sens 83 (no result: PPC-1+TRAIL kill) | HIF-2a conf 91 | HIF-1a counter 95
O=C(Nc1ccc2nc3n(c(=O)c2c1)CCCC3)c1cncc(Br)c1	none (no result: PPC-1+TRAIL kill)
